This passage reports Potency and activity change, negative = cytotoxicity results from PubChem BioAssay (Tox21).

Results filed as inconclusive are left out. A call without a number means that no potency is given here. Active and inactive are the calls of the source. The call rests on the fitted dose curve; in most records, active means well fitted cell-killing curve with a large enough effect in the repeat runs; inconclusive means weak or mixed curves, or effect the other way; inactive means flat fitted curve, though single readings scatter.

A short description of this experiment: qHTS RealTime-Glo MT Cell Viability Assay in HEK293 cells - 0 hour (AID 1224880). Further: top concentration of the series differs between compounds; nearly all actives have a fitted effect of over 45% in size. To be noted: RealTime-Glo luminescence; series mostly up to 76.8 µM. An excerpt:
U.S. Tox21 Program National Center for Advancing Translational Sciences [NCATS] NIH Chemical Genomics Center [NCGC] U.S. Environmental Protection Agency [EPA] National Institutes of Environmental Health Sciences [NIEHS] National Toxicology Program [NTP] U.S. Food and Drug Administration [FDA] Tox21 Assay Overview: Measure of cell viability is critical in the cell-base assay. Analysis of cell viability is necessary for the characterization of cell responses to cytotoxic drugs and environmental stress. A RealTime-Glo MT Cell Viability Assay to monitor cell viability in real time of continues cell culture during 40 hours of compound treatment was used to screen Tox21 10K library compounds in Hek293 cells. The RealTime-Glo MT Cell Viability Assay is a nonlytic, homogeneous, bioluminescent method to measure cell viability in real time using a simple, plate-based method. The assay involves adding NanoLuc luciferase and a cell-permeant prosubstrate to cells in culture. Viable cells reduce the proprietary prosubstrate to generate a substrate for NanoLuc luciferase. This substrate diffuses from cells into the surrounding culture medium, where it is rapidly used by the NanoLuc Enzyme to produce a luminescent signal. The signal correlates with the number of viable cells, making the assay well suited for cytotoxicity studies.
Tox21 Assay Protocol Summary: The mixture of Hek293 cell suspension and reagents were dispensed at 600cells/6 ul/well in 1536-well tissue culture treated black solid bottom plates using a Multidrop dispenser. After the assay plates were incubated at a 37 C/5% CO2 incubator for 5 hours, 23 nL of compounds dissolved in DMSO, positive and negative controls was transferred to the assay plate by a pintool work station. The plates were incubated at 37 C for 40 hours. The luminescence intensity were measured at 0h, 8h, 16h, 24h, 32h and 40h time points using ViewLux plate reader during compound treatment.
(In qHTS, concentration-response curves come from the screen itself.)
With `CC(C)OC(=O)CCCCC(=O)OC(C)C`, the Potency entry was “inactive”.

Regarding `O=S(=O)(O)c1cc(O)c2ccc(Nc3ccccc3)cc2c1`, the Potency result is “inactive”.

As to `N#Cc1ccc(C(=O)O)cc1`, the Potency result is “inactive”.

On to `CO[C@@H]1[C@@H](OC(N)=O)[C@@H](O)[C@H](Oc2ccc3c(O)c(NC(=O)c4ccc(O)c(CC=C(C)C)c4)c(=O)oc3c2C)OC1(C)C`, for which the Potency entry was “inactive”.

As to `COP(=O)(OC)OC(c1ccc(Cl)cc1)P(=O)(OC)OC` (stereo not given), the Potency result is “inactive”.

For the molecule `NNc1nnc(NN)c2ccccc12`, the Potency result was “inactive”.

On to `CCCCCCCCCCl`, for which the Potency entry was “inactive”.

`CCCN1C[C@H](CSC)C[C@@H]2c3cccc4[nH]cc(c34)C[C@H]21`: the Potency entry was “inactive”.

As for `COC(=O)C1CC(=O)C(C(=O)OC)CC1=O` (stereo not given), the activity change, negative = cytotoxicity is 2.08% [at 6.97 µM] (inactive).

As to `COc1ccc2nc(SCc3ncc(C)c(OC)c3C)[nH]c2c1`, the Potency entry is “inactive”.

Regarding `N[C@@H](CCC(=O)Nc1ccc([N+](=O)[O-])cc1)C(=O)O`, the Potency entry was “inactive”.

As for `COc1nccnc1NS(=O)(=O)c1ccc(N)cc1`, the Potency entry was “inactive”.

As to `CC(C)c1ccc2cc(C(C)C)ccc2c1`, the Potency entry was “inactive”.

As for `CC(C)CC(=O)O`, the Potency entry is “inactive”.

For `C=CC(OCC)OCC`, the Potency result is “inactive”.

On to `C=C(C)C1CCC(C)(O)CC1` (stereo not given), for which the Potency result is “inactive”.

With `CCO[Si](CCCS)(OCC)OCC`, the Potency entry was “inactive”.

As for `O=C1O[C@@H]2[C@@H](O)[C@H](O)O[C@@H]2[C@H]1O`, the Potency entry was “inactive”.

With `O=C(O)CCSSCCC(=O)O`, the Potency result is “inactive”.

For the molecule `O=C(NCCN1CCOCC1)c1ccc(Cl)cc1`, the Potency entry is “inactive”.

`CC(=O)NCCCCCC(=O)O`: the Potency result was “inactive”.

For `Oc1ccccc1-c1nnco1`, the Potency result is “inactive”.

With `COC(=O)CCCCCCCC(=O)OC`, the Potency entry is “inactive”.

`CCC(CC)CO`: the Potency result is “inactive”.

With `CC1=C(C(=O)O)N2C(=O)[C@@H](NC(=O)[C@H](N)c3ccc(O)cc3)[C@H]2SC1`, the Potency entry was “inactive”.

For `C=COCCOCCOCCOC=C`, the Potency entry was “inactive”.

For the molecule `Cc1ccc(S(=O)(=O)O)c(C)c1`, the Potency result was “inactive”.

As to `CNC(=O)[C@H]1O[C@@H](n2cnc3c(NCc4cc(Cl)ccc4OCc4cc(C)no4)ncnc32)[C@H](O)[C@@H]1N`, the Potency result was “inactive”.

With `CC(C)N(c1ccccc1)C(C)C`, the Potency result is “inactive”.

Take `OCCN(CCO)c1cccc(Cl)c1`: the Potency entry is “inactive”.

As to `CN(C)c1ccc(C=O)cc1`, the Potency entry was “inactive”.

With `COc1ccc(S(=O)(=O)N2c3ccc(Cl)cc3[C@@](O)(c3ccccc3Cl)[C@H]2C(=O)N2CCC[C@@H]2C(N)=O)cc1OC`, the Potency result is “inactive”.

Turning to `BrCc1cccc(Oc2ccccc2)c1`, the Potency entry was “inactive”.

Turning to `CCCOC(=O)C(C)O` (stereo not given), the Potency entry is “inactive”.

`O=C1CC(c2ccc(Cl)cc2)CC(=O)N1`: the Potency result is “inactive”.

As for `O=C(/N=N/C(=O)OCc1ccccc1)OCc1ccccc1`, the Potency entry was “inactive”.

For the molecule `Nc1ccc(S(=O)(=O)Nc2ccc(Cl)nn2)cc1`, the Potency result was “inactive”.

With `CCOC(=O)CC(=O)c1ccccc1`, the Potency result was “inactive”.

For `O=Cc1ccc(Cl)c(Cl)c1`, the Potency entry was “inactive”.

For the molecule `O=C1c2ccccc2C(=O)c2cc(S(=O)(=O)O)ccc21`, the Potency result is “inactive”.
